In ChEMBL document CHEMBL3988442, “University of Dundee, Small-Polar-MMV Screening Library” (2021):

Key:
[1] = biological target: T1, Aspartate--tRNA(Asp/Asn) ligase (Mycobacterium tuberculosis (strain ATCC 25618 / H37Rv)) (UniProt P9WFW3); test: Assay for Asp RNA synthetase-1 from Mycobacterium tuberculosis; type: functional; design: scale not given: direction of the effect not stated beside the values; conditions: 30 µM; further: in the data most compounds retested in dose-response had high values
T1 sequence (whole entry): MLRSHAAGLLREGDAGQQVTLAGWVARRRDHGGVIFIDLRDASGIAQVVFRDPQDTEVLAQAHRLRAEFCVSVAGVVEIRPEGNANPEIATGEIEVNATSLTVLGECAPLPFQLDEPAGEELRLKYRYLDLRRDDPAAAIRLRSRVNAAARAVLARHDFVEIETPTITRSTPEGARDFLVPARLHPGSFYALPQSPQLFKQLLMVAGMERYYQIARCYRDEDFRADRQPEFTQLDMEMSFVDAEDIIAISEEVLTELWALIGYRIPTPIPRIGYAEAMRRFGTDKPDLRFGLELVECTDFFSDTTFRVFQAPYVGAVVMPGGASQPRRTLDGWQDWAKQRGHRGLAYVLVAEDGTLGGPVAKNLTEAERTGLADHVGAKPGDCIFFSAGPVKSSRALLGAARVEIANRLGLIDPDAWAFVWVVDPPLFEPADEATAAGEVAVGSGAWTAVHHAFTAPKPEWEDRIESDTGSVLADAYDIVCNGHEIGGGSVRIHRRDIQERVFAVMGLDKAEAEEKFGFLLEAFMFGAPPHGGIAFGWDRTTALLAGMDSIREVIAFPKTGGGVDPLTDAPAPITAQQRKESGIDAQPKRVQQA

[2] = biological target: Shiga toxin 2 (Escherichia coli O157:H7) (UniProt P09385+P09386); test: E. coli 0.157:H7 Shiga Toxin SOP - stx2 screening assay; type: functional; design: scale not given: direction of the effect not stated beside the values; conditions: 30 µM

| SMILES | Percent Effect [1] [%] | Percent Effect [2] [%] |
| --- | --- | --- |
| O=C(CCO)N1CCOC2(CCCN(C(=O)c3ccco3)C2)C1 (centres undefined) | -4.34 | -15.2 |
| CSCCNC(=O)c1ccc(OC2CCN(CC(C)(C)C)CC2)c(Cl)c1 | 1.62 | -38.1 |
| O=C(CN1CCc2c(ncn2C2CC2)C1)NC1CC1 | -0.0146 | 5.91 |
| Cn1ncc(NCc2cc(F)cc(F)c2)c(Cl)c1=O | -1.31 | -23.1 |
| CCc1nccn1C1CCCN(C(=O)c2cc3nc(C)ccc3o2)C1 (centres undefined) | -2.42 | 20.3 |
| CN(C)c1ccc(CCCNC(=O)Nc2ccc(C#N)cc2)cc1 | -1.77 | -44.4 |
| O=C(CCc1nccs1)N1CCN(c2ncccn2)CC1 | -0.577 | 11.5 |
| CCc1nnc2n1CCN(C(=O)c1csc(-c3cnn(C)c3)n1)C2 | 0.836 | -15.8 |
| c1csc(-c2nc(CN3CCn4c(nnc4C4CC4)C3)co2)c1 | -3.42 | 1.36 |
| Cc1occc1CNC(=O)N(CCCO)C1CCc2ccccc21 (centres undefined) | -3.25 | 8.04 |
| Cc1ncccc1NC(=O)[C@H]1C[C@@H]2CCN(Cc3nccs3)C[C@@H]2O1 | -3.35 | 0.675 |
| Cc1ccsc1C(=O)N1CC(C(=O)NCC2CC2)C2(CCOCC2)C1 (centres undefined) | 8.9 | -7.68 |
| COC(=O)c1cccc(C(=O)N2CCN(c3cccc(C)c3C)CC2)n1 | -1.18 | -18.6 |
| Cn1nnc2cc(C(=O)N3CCCC3Cc3ccccc3)ccc21 (centres undefined) | 2.04 | -54.6 |
| O=C1CC(c2ccc(F)c(F)c2)c2snc(C(=O)O)c2N1 (centres undefined) | 3.57 | -5.34 |
| COCCC1(CO)CCCN(Cc2ccc(F)c(C)c2)C1 (centres undefined) | 6.95 | 15.6 |
| O=C(NCCCn1nc2ccccn2c1=O)NC1CCC(O)CC1 (centres undefined) | 4.86 | -44.5 |
| Cc1nnc(NCc2ccccc2Cl)c(C#N)c1C | 16.3 | 10.3 |
| CC(C)n1ccnc1CN1CCCN(C(=O)CC2C=CCC2)CC1 (centres undefined) | 1.91 | -0.917 |
| CC(C)c1ncc2c(n1)CN(Cc1ccc(C(N)=O)cc1)CC2 | -0.3 | -42.6 |
| CCOc1ccnc(N2CCN(C(=O)c3cccc(C#N)c3)CC2)n1 | -3.26 | 40.5 |
| Cc1nn(C)c2cnn(CC(=O)NCCc3ccccc3)c12 | -1.83 | -33.3 |
| Cc1nc2n(n1)CC(Nc1cc(C(F)(F)F)nc3ncnn13)CC2 (centres undefined) | -5.49 | -1.67 |
| CN(C)C(=O)C1CN(Cc2cscn2)CCN(S(C)(=O)=O)C1 (centres undefined) | 0.521 | -12.3 |

| SMILES | Percent Effect [1] [%] | Percent Effect [2] [%] |
| --- | --- | --- |
| O=C(c1cnc(COc2ccccc2)nc1O)N1CCOCC1 | 1.28 | -10.9 |
| CN(C)Cc1nnc(C2CCN(C(=O)CCc3cccs3)CC2)n1C | -0.948 | -11.1 |
| COc1ccc(C(=O)N2Cc3c(Cn4ccnc4)nn(C)c3C2)cc1 | -10.7 | -6.82 |
| Cc1nn(C)c(C)c1CC(=O)N1CCCC(n2cccn2)C1 (centres undefined) | -4.75 | 20.6 |
| NC(=O)CN1CCC(NC(=O)Nc2nccs2)CC1 | -4.06 | -29.4 |
| CN(CCCC#N)C1CCCN(Cc2noc(C3CC3)n2)C1 (centres undefined) | -2.54 | 7.14 |
| CCCNC(=O)C(C)NC(=O)CCc1ccccc1Br (centres undefined) | 0.362 | -18.6 |
| c1cnn(CCNCc2nnc(C3CC3)o2)c1 | -0.343 | -28.3 |
| CNc1nc2c(c(C(=O)N3CCCC3)n1)CN(Cc1nccn1C)CC2 | 1.96 | -4.2 |
| Cc1nn(C)c(C)c1C1CCCN1Cc1nc(-c2ccco2)oc1C (centres undefined) | -1.54 | 22.6 |
| CN(C)C(=O)[C@@H]1C[C@@H]2CCN(Cc3ccc4c(c3)OCO4)C[C@@H]2O1 | -0.869 | 3.86 |
| COc1ncccc1NC(=O)c1cccc(C)n1 | 1.43 | -22.7 |
| CC(=O)NCC(=O)N1CCn2cc(CN3CCN(C)CC3)nc2C1 | 1.6 | -27.6 |
| CNC(=O)CC1CCN(Cc2nc(-c3cccc(Cl)c3)oc2C)CC1 | 4.32 | -21.3 |
| O=C1CCCCN1Cc1cccc(NC(=O)N2CCSCC2)c1 | -4.71 | -1.06 |
| CN(Cc1nc(N)c2ccccc2n1)C1CCCN(c2cccnn2)C1 (centres undefined) | -4.22 | -28.7 |
| CCC1CN(C(=O)c2ccc(Cl)cc2O)CCN1C(C)C (centres undefined) | -3.56 | 5.13 |
| Cc1nn(C)c(N2CCOCC2)c1CNCc1ccc(Cl)s1 | 5.1 | 27.1 |
| COc1ccc(CN2CCn3cc(CN4CCCCC4)nc3C2)cc1 | 4.3 | -5.01 |
| O=C(Nc1cccc(CNCc2cccs2)c1)C1CCCC1 | 1.74 | 13 |
| COc1ccc2c(c1)CN(Cc1nc3c(cnn3C)c(=O)[nH]1)CC2 | -4.4 | -3.66 |
| Cc1cnn(CC2CCCCN2C(=O)c2ccnc(N(C)C)c2)c1 (centres undefined) | 1.07 | 16.2 |
| Fc1cccnc1CN1CCCCC1c1ccn2ccnc2n1 (centres undefined) | 1.4 | -17.1 |
